According to PubChem BioAssay AID1159580 (chemical genetic matrix, 2015):
“And” between values parts separate entries of the source, which are not always exact repeats. Identical values can stand only once. Hit rate of the full screen: of about 5,500 compounds, about 2,000 (36%) were called active. Another 18% or so got no clear call; they are omitted. This is one part of the list. A number with no mark means an inactive call. Rule as the data show it: active = normalized growth mostly below about 0.91 (no sharp cut-off); inconclusive = no clear call, values can overlap the other calls; inactive = mostly above about 0.92.

Assay: chemical genetic growth profiling, strain panel (AID 1159580);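 also: tested at 20 µM; growth read once vehicle control cultures reached saturation at 30 °C; 1 = growth at the plate median or of vehicle wells; lower values mean less growth of the strain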
Settings: S. cerevisiae deletion strains, growth OD

For `CN1C[C@H](C(=O)N[C@]2(C)O[C@@]3(O)[C@@H]4CCCN4C(=O)[C@H](Cc4ccccc4)N3C2=O)C[C@@H]2c3cccc4[nH]cc(c34)C[C@H]21`, the normalized growth (locus YAL013W, strain DEP1, hits give low values) was 0.96, the normalized growth (locus YAL021C, strain ccr4, hits give low values) was 0.95 and the normalized growth (locus YAL026C, strain drs2, hits give low values) was 1.01. It also gave a normalized growth (locus YAL030W, strain snc1, hits give low values) of 0.984, a normalized growth (locus YBL061C, strain skt5, hits give low values) of 0.996 and a normalized growth (locus YBR009C, strain hhf1, hits give low values) of 1.07. It also gave a normalized growth (locus YBR021W, strain FUR4, hits give low values) of 0.929, a normalized growth (locus YBR023C, strain chs3, hits give low values) of 1 and a normalized growth (locus YBR171W, strain sec66, hits give low values) of 0.973. The normalized growth (locus YBR229C, strain ROT2, hits give low values) was 0.983, the normalized growth (locus YBR231C, strain swc5, hits give low values) was 0.987 and the normalized growth (locus YBR279W, strain paf1, hits give low values) was 0.997. The normalized growth (locus YCL011C, strain gbp2, hits give low values) was 0.966, the normalized growth (locus YCL016C, strain dcc1, hits give low values) was 0.998 and the normalized growth (locus YCL029C, strain bik1, hits give low values) was 0.973. The normalized growth (locus YCL061C, strain MRC1, hits give low values) was 0.998, the normalized growth (locus YCL069W, strain vba3, hits give low values) was 0.992 and the normalized growth (locus YCR088W, strain abp1, hits give low values) was 0.994. It also gave a normalized growth (locus YDL005C, strain med2, hits give low values) of 0.997, a normalized growth (locus YDL035C, strain GPR1, hits give low values) of 1.01 and a normalized growth (locus YDL040C, strain nat1, hits give low values) of 1. It also gave a normalized growth (locus YDL074C, strain BRE1, hits give low values) of 0.896, a normalized growth (locus YDL101C, strain DUN1, hits give low values) of 0.957 and a normalized growth (locus YDL134C, strain PPH21, hits give low values) of 0.992. It also gave a normalized growth (locus YDL185W, strain tfp1, hits give low values) of 0.998, a normalized growth (locus YDL192W, strain arf1, hits give low values) of 0.988 and a normalized growth (locus YDR001C, strain nth1, hits give low values) of 0.981. For the same compound, the normalized growth (locus YDR069C, strain doa4, hits give low values) was 0.987, the normalized growth (locus YDR101C, strain arx1, hits give low values) was 0.996 and the normalized growth (locus YDR137W, strain rgp1, hits give low values) was 1.02. It also gave a normalized growth (locus YDR150W, strain NUM1, hits give low values) of 1, a normalized growth (locus YDR159W, strain sac3, hits give low values) of 1 and a normalized growth (locus YDR162C, strain NBP2, hits give low values) of 0.987. It also gave a normalized growth (locus YDR195W, strain ref2) of 0.99, a normalized growth (locus YDR297W, strain sur2, hits give low values) of 0.981 and a normalized growth (locus YDR318W, strain mcm21, hits give low values) of 0.97. For the same compound, the normalized growth (locus YDR334W, strain swr1, hits give low values) was 0.944, the normalized growth (locus YDR335W, strain msn5, hits give low values) was 0.992 and the normalized growth (locus YDR388W, hits give low values) was 0.981. For the same compound, the normalized growth (locus YDR392W, strain spt3, hits give low values) was 0.871, the normalized growth (locus YDR502C, strain sam2, hits give low values) was 0.968 and the normalized growth (locus YEL003W, strain gim4, hits give low values) was 0.99. The normalized growth (locus YEL037C, strain rad23, hits give low values) was 0.987, the normalized growth (locus YEL061C, strain CIN8 (second series), hits give low values) was 0.994 and the normalized growth (locus YEL061C, strain CIN8, hits give low values) was 0.996. The normalized growth (locus YER015W, strain faa2, hits give low values) was 0.971, the normalized growth (locus YER016W, strain bim1, hits give low values) was 0.988 and the normalized growth (locus YER110C, hits give low values) was 0.977. For the same compound, the normalized growth (locus YER111C, strain swi4, hits give low values) was 1.01, the normalized growth (locus YER155C, strain BEM2 (second series), hits give low values) was 0.964 and the normalized growth (locus YER155C, strain BEM2, hits give low values) was 0.979. The normalized growth (locus YER167W, strain BCK2, hits give low values) was 0.981, the normalized growth (locus YFR010W, strain ubp6, hits give low values) was 0.997 and the normalized growth (locus YGL078C, strain dbp3, hits give low values) was 0.982. For the same compound, the normalized growth (locus YGL086W, strain mad1, hits give low values) was 0.985, the normalized growth (locus YGL167C, strain pmr1, hits give low values) was 1 and the normalized growth (locus YGL173C, strain kem1, hits give low values) was 0.993. For the same compound, the normalized growth (locus YGL227W, strain vid30, hits give low values) was 0.996, the normalized growth (locus YGL240W, strain doc1, hits give low values) was 0.938 and the normalized growth (locus YGL248W, strain PDE1, hits give low values) was 0.945. It also gave a normalized growth (locus YGL253W, strain hxk2, hits give low values) of 0.98, a normalized growth (locus YGR078C, strain PAC10, hits give low values) of 0.947 and a normalized growth (locus YGR135W, strain pre9, hits give low values) of 0.912. For the same compound, the normalized growth (locus YGR252W, strain gcn5, hits give low values) was 0.741 (active), the normalized growth (locus YHR013C, strain ard1, hits give low values) was 0.971 and the normalized growth (locus YHR027C, strain rpn1, hits give low values) was 0.967. The normalized growth (locus YHR030C, strain SLT2, hits give low values) was 0.994 and 1.01, the normalized growth (locus YHR079C, strain IRE1 (second series), hits give low values) was 0.977 and the normalized growth (locus YHR079C, strain IRE1, hits give low values) was 1.01. For the same compound, the normalized growth (locus YHR094C, strain hxt1, hits give low values) was 0.98, the normalized growth (locus YHR129C, strain ARP1, hits give low values) was 0.983 and the normalized growth (locus YHR142W, strain chs7, hits give low values) was 1. For the same compound, the normalized growth (locus YHR200W, strain rpn10, hits give low values) was 0.981, the normalized growth (locus YIL066C, strain RNR3, hits give low values) was 0.984 and the normalized growth (locus YIL073C, strain SPO22, hits give low values) was 0.98. For the same compound, the normalized growth (locus YIL125W, strain kgd1, hits give low values) was 0.987, the normalized growth (locus YIR030C, strain dcg1, hits give low values) was 0.975 and the normalized growth (locus YJL092W, strain hpr5, hits give low values) was 0.985. For the same compound, the normalized growth (locus YJL095W, strain BCK1 (second series), hits give low values) was 0.98, the normalized growth (locus YJL095W, strain BCK1, hits give low values) was 0.926 and 1.03 and the normalized growth (locus YJL115W, strain asf1, hits give low values) was 0.983. The normalized growth (locus YJL129C, strain trk1, hits give low values) was 0.973, the normalized growth (locus YJL134W, strain LCB3, hits give low values) was 0.984 and the normalized growth (locus YJL154C, strain vps35, hits give low values) was 0.982. It also gave a normalized growth (locus YJL164C, strain tpk1, hits give low values) of 1.02, a normalized growth (locus YJL166W, strain qcr8, hits give low values) of 0.94 and a normalized growth (locus YJL168C, strain set2, hits give low values) of 0.98. It also gave a normalized growth (locus YJL187C, strain SWE1 (second series), hits give low values) of 0.941, a normalized growth (locus YJL187C, strain SWE1, hits give low values) of 0.986 and a normalized growth (locus YJR043C, strain POL32, hits give low values) of 0.991. The normalized growth (locus YJR066W, strain TOR1, hits give low values) was 0.94.
